# Source: publication PMC4336329 (PLoS ONE, 2015)
# The whole screen tested about 310,000 compounds, of which about 14,000 (4.5%) showed an effect of 50% or more. Effects have a minus sign here. For the sample, strong results were picked, then their nearest neighbours and some compounds at random.
# Target: human ether-à-go-go-related gene (hERG) potassium channel (human, UniProt Q12809)
# Assay: primary screen, population patch clamp on CHO cells stably expressing hERG; higher = less effect of the substance
# 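Also: peak tail current of the secondary pulse compared with the same well before compound.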
# human ether-à-go-go-related gene (hERG) potassium channel, sequence (Q12809 whole entry, looked up): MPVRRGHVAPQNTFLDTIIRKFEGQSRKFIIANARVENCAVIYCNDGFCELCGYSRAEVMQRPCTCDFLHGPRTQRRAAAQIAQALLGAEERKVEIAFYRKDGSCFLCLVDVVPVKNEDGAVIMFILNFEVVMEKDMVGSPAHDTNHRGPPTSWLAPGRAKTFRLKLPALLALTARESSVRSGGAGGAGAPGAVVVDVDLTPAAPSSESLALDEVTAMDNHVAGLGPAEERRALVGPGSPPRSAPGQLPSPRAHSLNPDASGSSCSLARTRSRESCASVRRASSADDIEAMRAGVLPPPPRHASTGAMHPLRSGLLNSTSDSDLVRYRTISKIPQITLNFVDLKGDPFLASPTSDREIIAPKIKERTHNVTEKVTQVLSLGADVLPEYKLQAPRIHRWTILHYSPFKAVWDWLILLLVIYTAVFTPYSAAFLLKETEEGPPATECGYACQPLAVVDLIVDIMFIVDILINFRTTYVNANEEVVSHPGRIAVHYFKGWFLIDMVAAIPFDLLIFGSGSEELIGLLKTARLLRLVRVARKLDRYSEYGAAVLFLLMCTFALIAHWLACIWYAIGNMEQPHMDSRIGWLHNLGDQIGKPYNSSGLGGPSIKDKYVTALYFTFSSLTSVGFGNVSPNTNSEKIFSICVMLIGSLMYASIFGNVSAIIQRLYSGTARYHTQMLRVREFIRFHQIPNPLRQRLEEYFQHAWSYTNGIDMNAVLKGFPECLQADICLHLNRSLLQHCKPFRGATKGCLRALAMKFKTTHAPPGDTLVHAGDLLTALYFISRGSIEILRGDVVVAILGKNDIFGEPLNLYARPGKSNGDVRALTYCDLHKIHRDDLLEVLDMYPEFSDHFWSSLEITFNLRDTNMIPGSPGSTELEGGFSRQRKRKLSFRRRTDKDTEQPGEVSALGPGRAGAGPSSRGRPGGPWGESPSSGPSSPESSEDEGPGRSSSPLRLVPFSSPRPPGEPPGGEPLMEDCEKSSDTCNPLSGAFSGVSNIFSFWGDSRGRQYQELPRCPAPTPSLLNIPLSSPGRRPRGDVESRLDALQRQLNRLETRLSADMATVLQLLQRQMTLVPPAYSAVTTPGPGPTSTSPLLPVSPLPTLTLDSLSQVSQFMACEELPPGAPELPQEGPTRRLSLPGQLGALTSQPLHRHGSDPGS
row,SMILES,"hERG current change (%, negative = inhibition) at 10uM"
1,CCOC(=O)C1(Cc2ccccc2)CCCN(CCCn2cccn2)C1 (stereo not drawn),-14.2%
2,CC1CCCN(C(=O)CN2CCC(c3nc4ccc(Cl)cc4[nH]3)CC2)C1 (stereo not drawn),-67.8%
3,O=C(O)c1ccc(N2CCN(Cc3ccc4c(c3)OCO4)CC2)c([N+](=O)[O-])c1,17.3%
4,CCOc1ccc2nc3c(cc2c1)CN(CCOC)C(=NC)S3.Cl,11.2%
5,COc1ccc(S(=O)(=O)N(CC(=O)N2CCOCC2)c2ccc(F)cc2)cc1OC,10.7%
6,CCC1CCCCN1CCCn1c(=S)[nH]c2ccccc2c1=O (stereo not drawn),-56.2%
7,CN(CC(=O)Nc1ccccc1Cl)C(=O)COC(=O)C1=COCCO1,5.89%
8,COc1cc(CCC(=O)N2CCN(c3cccc(C)c3C)CC2)cc(OC)c1OC,-2.88%
9,O=C(NCc1ccccc1)C1(CC2CC(c3ccccc3)=NO2)CCNCC1 (stereo not drawn),-7.21%
10,CCCCCC(=O)Nc1nnn(CCC)n1,4.41%
11,CCCCCn1c(=NC(C)=O)c(C#N)cc2c(=O)n3ccccc3nc21,-43%
12,Cc1ccc(C)c(N(C)S(=O)(=O)c2cccc3nsnc23)c1,-18.4%
13,Cc1ccc(S(=O)(=O)NC(CC(=O)O)c2ccccc2)c(C)c1 (stereo not drawn),5.52%
14,O=C(NCc1ccccc1Cl)C(=O)NCC1OCCN1S(=O)(=O)c1cccs1 (stereo not drawn),-15%
15,CCC(c1nnc(SCC(=O)Nc2ccc(C(C)=O)cc2)n1C1CCCCC1)N(C)C (stereo not drawn),-9.96%
16,Cc1[nH]nc2c1C1(CCOCC1)C(C#N)=C(N)O2,-56.7%
17,CCC(CC)CN1C(Nc2ccccc2)=NC[C@@H]1CC(C)C,-58.2%
18,COc1ccc(C2c3ccc4ccccc4c3Oc3ncn4nc(Cc5ccccc5)nc4c32)cc1OC (stereo not drawn),13.2%
19,CC(C)C1N=C2c3ccccc3N=C(SCC#N)N2C1=O (stereo not drawn),5.14%
20,COc1ccc(/C=C(\NC(=O)c2ccco2)C(=O)N2CCOCC2)cc1,0.365%
21,O=C(CN1CCN(c2ccccc2)CC1)N/N=C/c1cccc(F)c1,4.27%

row,SMILES,"hERG current change (%, negative = inhibition) at 10uM"
1,CCCCS(=O)CC(COc1ccc(Cl)cc1)OC(=O)c1ccccc1 (stereo not drawn),-56.3%
2,COc1ccc(Cc2nnc(SCC(=O)Nc3ccc(N4CCOCC4)cc3)n2C)cc1,8.93%
3,Br.CCN(CC)CCn1c(=N)n(CCOc2ccccc2)c2ccccc21,-53.6%
4,O=C1/C(=C/c2ccncc2)N2CCC1CC2,2.32%
5,Cc1cccc2c(=O)cc(C(F)(F)F)[nH]c12,13.8%
6,COc1ccc(OC)c(N/C(=N/c2nc(C)cc(C)n2)NC(C)=O)c1,14.5%
7,COc1cccc(CN(C)CC(=O)Nc2c(C)cccc2C(C)C)c1,-12.2%
8,O=C(O)c1cc(-c2ccccc2)nn1CC1CC(c2cccnc2)=NO1 (stereo not drawn),6.86%
9,COc1ccc(C(=O)NC(=S)NCc2cccnc2)cc1Br,-23.9%
10,CCOC(=O)Cc1c(C)nc2c(-c3ccccc3OC)c(C)nn2c1C,-22.7%
11,NC(=O)CC(NC(=O)c1cccc(Br)c1)c1ccc(NC2CCCCCCC2)c([N+](=O)[O-])c1 (stereo not drawn),6.95%
12,O=C(NCCOc1ccc(Cl)cc1)c1cccc(S(=O)(=O)N2CCCC2)c1,-51.8%
13,CC(=O)N=c1c(C#N)cc2c(=O)n3ccccc3nc2n1CCCOC(C)C,-13.6%
14,COc1ccc(C(=O)/C=C/c2ccc(OC)c(CN3CCOCC3)c2)cc1,-56.3%
15,CN1CCN(c2ccc(-c3cccc(NC(=O)COc4ccc(Cl)cc4Cl)c3)nn2)CC1,6.83%
16,C=CCNC(=O)c1ccc(C(=O)c2ccccc2)cc1,-27.8%
17,COc1ccc(/C=N/NC(=S)NCC2CCCO2)cc1 (stereo not drawn),6.97%
18,Cc1ccc(S(=O)(=O)N(C)CCCC(=O)NC(C)(C)C)cc1,13.3%
19,CCCCOc1ccc(C(=O)N/C(=C/C=C/c2ccccc2)C(=O)NC)cc1,-75.2%
20,Cn1c(SCc2cccnc2)nc2c(c1=O)SCC2,7.48%
21,CCC(=O)N1CCc2cc(S(=O)(=O)CCC(=O)N3CCN(c4ccc(F)cc4)CC3)ccc21,-2.82%

row,SMILES,"hERG current change (%, negative = inhibition) at 10uM"
1,O=C(Cc1c(Cl)cccc1Cl)N1CCN(Cc2ccccc2)CC1,-0.0324%
2,c1ccc(CCCCN2C(Nc3ccccc3)=NC[C@@H]2Cc2ccccc2)cc1,-71.5%
3,Cc1ccc(C(=O)N/C(=C/c2ccc(Cl)cc2)C(=O)N2CCOCC2)cc1,-32.6%
4,CN(C)CC(c1ccccc1)c1ccccc1.Cl,5.32%
5,C[n+]1c2n(c3ccccc31)N=C(c1ccc(-c3ccccc3)cc1)CS2.[Br-],-79.7%
6,Cn1nc(-c2ccccc2)cc1NC(=O)c1cccs1,5.18%
7,COc1ccccc1N1CCN(C2CCN(C(=O)c3cc(OC)c(OC)c(OC)c3)CC2)CC1,-23.1%
8,S=c1[nH]nc(Cc2cccs2)n1-c1ccccc1,16.2%
9,COc1ccc(CCNC(=O)c2ccc(Cl)c(S(=O)(=O)N3CCCCCC3)c2)cc1,-34.2%
10,COc1ccccc1CN1CCC(n2nccc2NC(=O)c2ccccc2Cl)CC1,-76.2%
11,CC(CCc1ccc(O)cc1)NCCc1ccc(O)c(O)c1.Cl (stereo not drawn),-13.9%
12,Cc1ccnc(NC(=O)c2cccc(S(=O)(=O)N3CCOCC3)c2)c1,-18.9%
13,CCN(CC)S(=O)(=O)c1ccc(C(=O)NCCCN=C2NS(=O)(=O)c3ccccc32)cc1,-5.24%
14,O=C(CCc1nnc2ccc(N3CCCC3)nn12)Nc1ccc(F)cc1F,8.27%
15,O=C(c1ccc2ccccc2c1)N1CCc2ccccc21,3.51%
16,CCOC(=O)Cc1csc(NC(=O)c2cc(=O)c3ccccc3o2)n1,-12.3%
17,O=C(O)C(=O)O.c1cc2c(cc1OCCNC1CCCC1)CCC2,0.00128%
18,CCOc1cc(CNCCSc2nnnn2C)cc(Br)c1OCc1ccccc1.Cl,-23.1%
19,Cl.c1ccc(SCCOCCN2CCOCC2)cc1,14.3%
20,COC(=O)c1ccccc1NC(=O)N1CCN(C/C=C/c2ccccc2)CC1,-45.1%
21,OC(COC(c1ccc(Cl)cc1)c1ccc(Cl)cc1)CN1CCCC1 (stereo not drawn),-77.4%

row,SMILES,"hERG current change (%, negative = inhibition) at 10uM"
1,CN(Cc1nccs1)C(=O)C1CCC(=O)N(CCc2ccc(Cl)cc2)C1 (stereo not drawn),-81.5%
2,CCc1ccc(C2CC(c3ccc(Cl)cc3)n3nc(N)nc3N2)cc1 (stereo not drawn),-10.3%
3,Cc1cc(C)n2nc(CC(=O)NCc3ccc(F)cc3)nc2n1,-0.0725%
4,Cc1ccc(S(=O)(=O)N(CCCN2CCCC2=O)Cc2cc3c(C)ccc(C)c3[nH]c2=O)cc1,-64%
5,Cc1cc2nc(-c3cccnc3SCC(=O)NCc3ccco3)[nH]c2cc1C,-5.15%
6,O=C(/C=C/c1c(F)cccc1Cl)c1ccc(O)cc1,1.1%
7,Nc1nonc1-n1nnc(C(=O)N/N=C/c2ccccc2)c1CSc1ccc(Cl)cc1,-23.6%
8,CC(C)CCNC(=O)c1cc(S(=O)(=O)N2CCc3ccccc32)cn1C,10.2%
9,Cc1ccc2c(COC(=O)c3ccc(NC(=O)CC#N)cc3)cc(=O)oc2c1C,3.63%
10,COc1ccc(-c2nc3cnccn3c2NCc2ccccc2)cc1SC1CCCCC1.O=C(O)C(F)(F)F,2.68%
11,CCc1ccc(NC(=O)C(=O)NCC2CCCO2)cc1 (stereo not drawn),10%
12,COc1ccc(CNC(=O)C2CCCN(c3ncnc4c3nc3n4CCCCC3)C2)cc1 (stereo not drawn),-37.6%
13,O=C(CN1CCN(C(=O)c2ccc(-c3nc4ccccc4s3)o2)CC1)Nc1ccc(F)cc1,-72.3%
14,Cc1ccc2c(c1)N(CCCC(=O)NCCC1=CCCCC1)C(=O)CO2,-9.81%
15,CN1CCN(C(=S)c2ccc(-c3cc(Cl)ccc3Cl)o2)CC1,-20.7%
16,CCN1CCc2nc3ccccc3c(C(=O)Nc3ccc(NC(C)=O)cc3)c2C1,10.2%
17,N#CCCN1CCN(Cc2cc(-c3ccccc3)ccc2O)CC1,-48.8%
18,CCN(CC)CCNC(=O)c1ccc(NC(=O)c2ccc(F)cc2)cc1,-43.6%
19,Cc1cc(CN(C)Cc2ccc(OCC(O)CN(C)Cc3ccccc3)cc2)on1 (stereo not drawn),-4.84%
20,Cc1cccc(/C=N/NC(=O)Cc2ccc(Cl)cc2)c1O,18.6%
21,N#Cc1ccccc1NC(=O)c1ccccc1OCC(=O)Nc1ccc2c(c1)oc1ccccc12,16.2%
